esBAF inh: blocks esBAF chromatin remodeling in mouse ES cells; Bmi1-luciferase knock-in reporter, 24 h; 100% = twice the neutral-well signal; reporter increase, % at 12.5 µM; 2% of 350,000 active; AID 602393; in the data active = activation above about 40%; inconclusive = no clear call, values can overlap the other calls;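 note: a rise in the Bmi1 reporter signal indicates esBAF inhibition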
Wnt bcat act: Wnt/beta-catenin pathway activation; AID 743398; Wnt/beta-catenin reporter cell assay, activator, plate reader; 1.2% of 300,000 active; activation, % at 9.35 µM; in the data active = activation above about 30%, passing the limit was not always enough; inconclusive = no clear call, values can overlap the other calls
HSF1 inh: HSF1 inhibition | 0.77% of 300,000 active | activity change, negative = inhibition, % at 7.5 µM (by protocol) | NIH3T3-HGL HSE-luciferase, MG132-induced, luminescence 8 h; hits give low values;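 active = more than half of replicate wells show activity change below -50%, luminescence cut by over half; inconclusive = some wells, but at most half, below -50%; inactive = no replicate well below -50%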;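 note: luciferase reports HSF-1 transcriptional activity via heat shock element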
HSF-1 act: increases HSF-1 driven luciferase reporter signal; NIH3T3-HGL HSF-1 luciferase reporter, MG132, 8 h; 100% = twice DMSO control signal; activation, % at 9 µM; 1.7% of 300,000 active;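 active = mean replicate activation of at least 50% with a set share of replicates each reaching 50%; inconclusive = only one of those two conditions met; inactive = mean below 50% and too few replicates reaching it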
SMARCA2 act: SMARCA2 function activation, primary screen. activation, % at 9.1 µM. 1% of 370,000 active. MG213 cells, MMTV-luciferase reporter, dexamethasone, overnight; in the data active = activation above about 7.8%
MITF act: activators of MITF-driven TRPM1 promoter activity in SK-MEL-5 cells | SK-MEL-5 TRPM1-promoter luciferase, 24 h; % of positive control, neutral wells = 0 | AID 588334 | 0.75% of 300,000 active | activation, % at 12.5 µM;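 active = mean activation of at least 80% with every replicate also reaching 80%; inconclusive = mean reaches 80% but some replicate falls short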
A number is an active result; i = inactive; ? = inconclusive; nt = no result given. The list is not random: actives were taken first. Their share in the collection is about 4.3%.

SMILES | esBAF inh | Wnt bcat act | HSF1 inh | HSF-1 act | SMARCA2 act | MITF act
C=CCOc1ccnc(-c2ccccc2)n1 | i | i | i | i | i | i
COc1c(Cl)cnn(-c2ccccc2)c1=O | nt | nt | i | i | i | i
O=C1CCCC/C1=N\Nc1ccc(C2CCCCC2)cc1 | nt | nt | -55.6 | i | nt | nt
CC(C)N(Cc1cc2ccccc2[nH]c1=O)C(=O)c1cccc([N+](=O)[O-])c1 | nt | i | i | i | i | i
Cc1nnc(N/N=C/c2ccccc2F)n1N | i | i | i | i | i | i
O=C(C[C@H]1CC[C@@H](NC(=O)c2cccc(F)c2)[C@@H](CO)O1)Nc1nccs1 | i | nt | nt | nt | nt | nt
CCC(=O)Nc1ccc2c(c1)C(=O)N(C)[C@H]1CC[C@@H](CC(=O)NCCCN(C)C)O[C@H]1CO2 | i | nt | nt | nt | nt | nt
CCCC#Cc1cnc2c(c1)C(=O)N([C@@H](C)CO)C[C@@H](C)[C@H](CN(C)C(=O)c1cnccn1)O2 | i | nt | nt | nt | nt | nt
C[C@@H]1CN([C@@H](C)CO)C(=O)c2cc(NC(=O)Nc3ccccc3)ccc2O[C@@H](C)CCCCO[C@@H]1CN(C)S(=O)(=O)c1cn(C)cn1 | i | nt | nt | nt | nt | nt
Cc1noc(C)c1S(=O)(=O)Nc1ccc2c(c1)C(=O)N([C@@H](C)CO)C[C@H](C)[C@H](CN(C)C(=O)Cc1ccccc1)OCCCC[C@H](C)O2 | i | nt | nt | nt | nt | nt
CC(C)NC(=O)N[C@@H]1C=C[C@H](CC(=O)NCc2ccc(Oc3ccccc3)cc2)O[C@H]1CO | i | nt | nt | nt | nt | nt
CN(CCC#N)C(=O)c1cc2c(s1)-c1ccccc1SC2 | 53.3 | i | i | i | i | 86.3
CCOC(=O)c1sc(NC(=O)c2ccc(OC)cc2)nc1C | 46.9 | i | i | i | i | i
Cc1ccn2c(=O)nc(SCC(=O)N3N=C(c4cccs4)CC3c3ccc(F)cc3)nc2c1 (stereo not given) | nt | i | i | i | i | i
CCOC(=O)C1=C(C)OC(N)=C(C#N)C1c1ccsc1 (stereo not given) | i | i | i | i | nt | i
CN(CCO)C(=O)c1ccc(-c2nn(C)c(=O)c3ccccc23)cc1 | nt | 34 | i | i | i | i
CCc1nccn1C(=O)c1cnn2c(C(F)F)cc(-c3ccccc3)nc12 | nt | nt | -88 | i | nt | nt
CCOC(=O)c1cnn(-c2ccc(C)cc2)c1N | 56 | 44 | i | i | i | i
C[C@H](NC(=O)[C@H]1[C@H](CO)[C@H]2Cn3c(ccc(-c4cccnc4)c3=O)[C@@H]1N2C)c1ccccc1 | i | nt | nt | nt | nt | nt
Cc1ccc(CC2CC(=O)N(Cc3ccco3)C2=O)cc1 (stereo not given) | i | nt | i | 73 | i | i
Nc1c(N=Nc2ccccc2F)c(=O)[nH]n1-c1ccccc1 | 69 | i | i | i | i | i
Nc1nnc(-c2cc3ccccc3oc2=O)s1 | i | i | i | i | 7.9 | nt
O=C(O)CC(=O)Nc1ccccc1 | i | nt | i | i | i | i
Cc1ccc(C2/C(=C(/O)c3cnn(-c4ccccc4)c3C)C(=O)C(=O)N2CCN2CCOCC2)o1 (stereo not given) | 50 | nt | i | i | i | i
Cc1cc(S(=O)(=O)Nc2ccc(C(=O)NCC(C)(C)N3CCOCC3)cc2)ccc1F | i | i | -68 | i | i | i
SMILES | esBAF inh | Wnt bcat act | HSF1 inh | HSF-1 act | SMARCA2 act | MITF act
O=C(Nc1ccc2c(c1)C(=O)OC2)c1ccc(Cl)cc1Cl | 53 | i | i | i | i | i
COc1ccc(CCN=C(NS(=O)(=O)c2ccc(Cl)cc2)c2ccccc2)cc1 | nt | i | i | i | i | nt
CC(C)CCNC(=O)c1csc2c1CCCCC2 | nt | i | i | i | i | i
CCN(CC)CCCN1C(=O)c2oc3ccccc3c(=O)c2C1c1cccc(OC)c1OC (stereo not given) | i | nt | i | 67 | i | i
Cc1ccc(C(=O)Nc2ccc(C(=O)O)cc2NC(=O)c2ccc(C)cc2)cc1 | i | i | -51 | i | i | nt
C[C@@H]1CN([C@@H](C)CO)S(=O)(=O)c2ccc(-c3cccc(C#N)c3)cc2O[C@H]1CN(C)C(=O)c1ccc(F)cc1 | i | nt | nt | nt | nt | nt
CC(=O)Nc1ccccc1C(=O)C(=O)Nc1cccc(C(=O)NC2CC2)c1 | 48 | nt | i | i | i | i
Cc1ccc2nc(SCC(=O)NCc3ccc(F)cc3)[nH]c2c1 | i | i | i | 65 | i | nt
CCOC(=O)c1c(C)[nH]c(N=Nc2ccccc2)c1C | 89 | nt | i | i | i | i
CC1CCc2sc(NC(=S)NC(=O)c3ccccc3)c(C#N)c2C1 (stereo not given) | 58 | i | i | i | i | i
CCCOc1ccc(/C(O)=C2/C(=O)C(=O)N(CCN(C)C)C2c2ccc(O)c(OC)c2)cc1 (stereo not given) | nt | nt | -76.9 | i | nt | i
O=c1oc2ccccc2cc1-c1csc(NN=C2CCCC2)n1 | nt | nt | i | i | i | i
Cc1ccc(CN2CCN(Cc3cc4ccccc4o3)CC2CCO)cc1 (stereo not given) | i | i | -75.3 | i | i | nt
CCC1CCCCN1CCCNC(=O)c1ccc2nc(N3CCC(C)CC3)sc2c1 (stereo not given) | 58 | i | i | i | i | i
Cc1noc(/C=C/c2ccccn2)c1[N+](=O)[O-] | 48 | i | i | ? | i | nt
COc1ccc(/C=C/c2ccc3c(Br)ccc(O)c3n2)cc1 | ? | i | i | i | i | ?
CN(C)c1ccc(CNc2nc3ccccc3n2C)cc1 | 48 | i | nt | nt | i | nt
Cc1nnc(N/N=C/c2ccccc2C(F)(F)F)n1N | i | i | i | i | i | nt
O=C(CSc1nncn1-c1cccnc1)Nc1ccccc1[N+](=O)[O-] | i | i | i | i | i | i
Cc1ccc(S(=O)(=O)CCC(=O)NCCN2C(=O)S/C(=C\c3ccccc3)C2=O)cc1 | 45 | i | i | i | i | i
CCCc1cc(C(=O)Nc2ccccc2SC)no1 | 51 | i | i | i | i | nt
O=C(CSc1cccs1)Nc1ccc2ccccc2c1 | 60 | nt | i | 57 | i | nt
Cc1noc(C)c1NC(=O)N(C)C[C@@H]1Oc2c(NC(=O)Nc3cccc4ccccc34)cccc2C(=O)N([C@@H](C)CO)C[C@@H]1C | i | nt | nt | nt | nt | nt
O=C(Cc1cccs1)NCCc1ccc(F)cc1 | i | i | i | i | i | i
Cc1ccc(C(=O)Nc2nnc(-c3ccco3)o2)cc1 | nt | i | i | i | i | i
SMILES | esBAF inh | Wnt bcat act | HSF1 inh | HSF-1 act | SMARCA2 act | MITF act
CCN1CCN(Cc2ccc(NC(=O)Nc3ccccc3Cl)cc2)CC1 | i | i | i | i | i | i
CC(=O)c1ccc(NC(=O)c2ccc(C)c(Br)c2)cc1 | nt | 69.2 | i | 56.0 | i | i
O=C(NC(=S)NNC(=O)c1cccs1)c1ccccc1 | i | i | i | i | i | i
CC(=O)Nc1ncc(Cc2cccc(Cl)c2Cl)s1 | i | i | i | i | i | i
O/N=C/c1cn(-c2ccccc2)nc1-c1ccc2c(c1)OCCO2 | i | i | i | i | i | i
CC(=O)c1cccc(OCc2cc(C(=O)N(C)CCC3CCOCC3)no2)c1 | 52 | i | i | i | i | i
CCC1(c2ccc(Cl)cc2)NC(=S)N(c2ccc(C)c(C)c2)N1 (stereo not given) | nt | i | i | i | i | nt

From PubChem BioAssay
